The values below come from PubChem BioAssay (NCATS).

Inconclusive results are not listed. A number with no mark means an inactive call. Calls follow the shape of the dose curve; as a rule, active = well fitted curve in the direction sought with a large enough effect; inconclusive = small, poorly fitted or top-dose-only effect, or another doubt; inactive = no such curve, though single readings can be large or run the other way.
% is scaled to controls: 0 for no effect and ±100 for the full control effect.

The test in a line: qHTS Assay for Identifying Gametocytocidal Compounds (AID 743244).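 Also: actives lower the fluorescent signal which means gametocytes are killed.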 The following applies: P. falciparum 3D7 stage III-V gametocytes, alamarBlue, 72 h; max response: active compounds read low. Put shortly:
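Stage III–V gametocytes of P. falciparum 3D7 were seeded at 20,000 cells/well onto pre-dispensed compounds. After 72 h, 37 °C, 5% CO2, alamarBlue was added for another 24 h.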
For `CCN(CC)CCOC(=O)C1(c2ccccc2)CCCC1`, the max response is -2.23%. The figure for `O=C1C(O)=C(O)C(=O)C(O)=C1O` is -3.08%; for `CC(=O)N[C@@H](CCC(=O)O)C(=O)O` it is -0.648%. On to `CCc1oc2ccccc2c1C(=O)c1cc(I)c(O)c(I)c1`, for which the max response is 0.665%. Turning to `CN1CCN(C2=Nc3ccccc3Sc3ccc(Cl)cc32)CC1`, the max response was -0.118%. Turning to `CC1=C(C(=O)O)N2C(=O)[C@@H](NC(=O)[C@H](N)c3ccccc3)[C@H]2SC1`, the max response was 2.91%. Consider `COc1ccc(CN(CCN(C)C)c2ncccn2)cc1`, for which the max response is -8.37%. Regarding `CC(C)(C)NC[C@H](O)COc1cccc2c1CCCC2=O`, the max response is -0.406%.

Regarding `CC(C)=CCOc1ccc(/C=C/C(=O)c2ccc(OCC=C(C)C)cc2OCC(=O)O)cc1`, the max response was 2.6%. The figure for `NCc1ccccc1Sc1ccccc1CO` is -6.07%; for `CCOC(=O)c1ccc(N)cc1` it is 11.9%; for `CC(=O)OCC(=O)[C@H]1CC[C@H]2[C@@H]3CCC4=CC(=O)CC[C@]4(C)[C@H]3CC[C@]12C` it is -7.41%. Take `N/C(=N\N=C\c1ccc(Cl)cc1)N/N=C/c1ccc(Cl)cc1`: the max response is 0.563%. In the case of `Nc1ccc(S(=O)(=O)NCc2ccccc2)cc1` it was -10.6%; in that of `O=C1[C@H](CC[C@H](O)c2ccc(F)cc2)[C@@H](c2ccc(O)cc2)N1c1ccc(F)cc1`, 4.75%. Consider `COc1cc(C(=O)NCc2ccc(OCCN(C)C)cc2)cc(OC)c1OC`, for which the max response is 1.8%.
